13 compounds from PubChem BioAssay (NCI) can be followed below.

Common to all, as to test: NCI-60 one-dose screen, 48 h (100 = growth as untreated, 0 = no growth, -100 = all killed)
What all share (settings): 10 µM

The subject of assay [1] is NCI-H23 lung.
Assay [2] deals with NCI-H226 lung.
Assay [3] concerns NCI-H322M lung.
The test system of assay [4] is HOP-62 NSCLC.
The subject of assay [5] is NCI-H460 lung.
Assay [6] concerns NCI-H522 lung.
For assay [7], the system named is A549/ATCC NSCLC.
In assay [8] the test system is 786-0 renal.
The test system of assay [9] is COLO 205 colon.
Assay [10] has as its system DU-145 prostate.

About 83,000 compounds went through this panel and 20% of them were active in at least one assay; those are over-represented in the sample as a whole.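 Cells were grown in 96-well plates and exposed to the test compound at a single concentration for 48 hours; results are reported as percent growth, with values below 10 considered active.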 A number with no mark means an inactive call. Active and inactive are the calls of the source.

As to `CC(=O)O[C@]1(C)CC[C@H]2[C@H](CNCCc3ccc(Cl)cc3)C(=O)O[C@@H]2C2=C(C)C(=O)C[C@H]21`, the growth in assay [1] was 102%; in assay [2] it was 94.9%; in assay [3], 91.9%; in assay [4], 94%; in assay [5] it was 106%; in [6], -33.4% (active). Also, the growth in assay [7] was 85.6%; in [8], 96.6%; in assay [9] it was 97%; in assay [10] it was 89.4%.
In the case of `CCCCCCCCCCCCCCCC(=O)OC1[C@@H](OC(=O)CCCCCCCCCCCCCCC)[C@@H](C(=O)N[C@@H](CCCCN)C(=O)OC)O[C@H]1n1cnc2c(=O)[nH]c(NC(=O)C(C)C)nc21` (stereo not given in full), the growth in assay [1] was 97.8%; in assay [2], 102%; in assay [3], 89.6%; in [4], 104%; in [5], 101%; in assay [6] it was 84.4%. In addition, the growth was 99.8% in assay [7], 98.1% in assay [8], 101% in assay [9] and 107% in assay [10].
In the case of `CNc1ncc(-c2ccc(C(F)(F)F)cc2)c(NC2CCCCCC2)n1`, the growth in [1] was 62.6%; in [2] it was 70.3%; in assay [3] it was 76.6%; in assay [4] it was 92.6%; in assay [5], 87.8%; in [6], 57.6%. The growth in assay [7] is 69.1%; in assay [8], 79.4%; in assay [9] it was 68.5%; in assay [10], 91%.
Take `COC(=O)[C@@H]1[C@H](O)[C@H](C)[C@H](O)[C@@](C)(O)/C=C\C=C(C)C(=O)Nc2c(C)c(OC(C)=O)c3c(c2O)C(=O)C(C)=C2OCOC(=C23)C(C)=C[C@@](C)(O)[C@H](O)[C@@H](C)[C@H]1OC(C)=O`: the growth in [1] was 101%; in assay [2], 109%; in [3], 125%; in assay [4] it was 111%; in assay [5], 127%; in assay [6], 105%. Besides, the growth in [7] is 110%; in [8], 95.2%; in assay [9], 112%; in assay [10], 85.5%.
For the compound `COc1ccc2c(c1)N(CCO)C1=C(C(=O)OC1)C2c1ccccc1` (stereo not given), the growth in assay [1] is 35.1%; in assay [2] it was 36.3%; in [3], 41.7%; in assay [4] it was 24%; in assay [5], 9.29% (active); in assay [6] it was -24.9% (active). In addition, the growth in assay [7] is 46.6%; in [8] it was 37.9%; in [9] it was 8.42% (active); in assay [10], 16.4%.
Consider `O=C1NC(=O)N(Cc2ccccc2)CC1Br` (stereo not given), for which the growth in assay [1] is 52.6%; in assay [2], 83.2%; in assay [3], 104%; in assay [4], 79.2%; in [5], 96.7%; in [6], -9.22% (active). For the same compound, the growth in assay [7] was 102%; in assay [8] it was 63%; in [9] it was 64.9%; in assay [10], 104%.
In the case of `COc1cc(-c2cc(/C=C/C(=O)c3ccc(Cl)c(Cl)c3)[nH]n2)cc(OC)c1OC`, the growth in assay [1] is 101%; in assay [2] it was 81.7%; in [3], 62.7%; in assay [4], 75.9%; in [5] it was 79.4%; in [6], 38%. In addition, the growth in assay [7] is 88.3%; in [8], 69.7%; in assay [9] it was 78%; in [10], 62.4%.
For `CN(C)CCN=c1nc2c(c(N)n1-c1ccccc1)c(=S)n(-c1ccccc1)c(=S)n2-c1ccccc1`, the growth in [1] is 67.6%; in assay [2], 82.3%; in assay [3] it was 58.5%; in [4], 6.19% (active); in assay [5] it was 3.8% (active); in [6] it was 34.2%. Moreover, the growth was 35.3% in assay [7], -83.5% (active) in [8], 6.65% (active) in assay [9] and 45% in [10].
On to `COc1ccc(OC)c(/C=C/c2nc(SC)n(-c3ccc(Cl)cc3)n2)c1`, for which the growth is 59.7% in assay [1]; 70.9% in [2]; 73.3% in assay [3]; 90.3% in assay [4]; 85.2% in assay [5]; 81.6% in [6]. The growth in assay [7] was 64.8%; in assay [8], 86.8%; in assay [9] it was 78.1%; in [10], 93.9%.
As for `CN(C)CCCn1c(=O)c2ccccc2c2cnc3[nH]ccc3c21`, the growth was 13.8% in assay [1]; -0.537% (active) in assay [2]; 9.79% (active) in [3]; -1.44% (active) in assay [4]; -6.21% (active) in [5]; -38.9% (active) in assay [6]. Further, the growth in [7] is 1.69% (active); in assay [8], 15.2%; in assay [9], -31.3% (active); in assay [10], -0.745% (active).
Take `COc1ccc(-c2nc3ncccn3c2-c2nnc(-c3ccsc3C)o2)cc1`: the growth in assay [1] is 80.5%; in assay [2], 61.6%; in [3], 84.4%; in assay [4], 23.8%; in assay [5], 59.9%; in [6] it was 53.6%. Moreover, the growth was 78.8% in assay [7], 90.9% in assay [8], 110% in [9] and 88.3% in assay [10].
For the compound `c1ccc2c(-c3nc(N4CCOCC4)c4c5c(sc4n3)CCCCCC5)cccc2c1`, the growth is 107% in assay [1]; 93.8% in [2]; 110% in assay [3]; 101% in assay [4]; 104% in assay [5]; 91.2% in assay [6]. In addition, the growth was 97.7% in assay [7], 103% in [8], 114% in assay [9] and 119% in assay [10].
Regarding `COc1ccc(/C(=C2/O[C@@H]([C@H]3COC(C)(C)O3)[C@H]3OC(C)(C)O[C@@H]23)c2cc(OC)c(OC)c(OC)c2)cc1O`, the growth was 81.2% in assay [1]; 113% in assay [2]; 91.5% in assay [3]; 91.3% in [4]; 104% in assay [5]; 51.8% in assay [6]. Moreover, the growth is 80.1% in [7], 86.3% in [8], 121% in assay [9] and 45.6% in [10].
